Inconclusive results are not listed. The source made the active and inactive calls. The calls were made as follows: active = hit-call score of the fitted dose curve at least 0.9, where 1 is the maximum; inconclusive = response in the unintended direction; inactive = score below 0.9.

The assay concerns zebrafish Androgen Receptor (AR), gene 100005148. The assay is described as follows: ATG_zfAR_EcoTox2: Attagene TRANS-FACTORIAL EcoTox-2 HepG2 Assay for zebrafish Androgen Receptor (AR). As for the experimental part:
ATG_EcoTox2 is a cell-based, multiplexed assay created by modifying the existing Attagene TRANS-FACTORIAL system to include a panel of nuclear receptors from some or all the following species: human (Homo sapiens), african clawed frog (Xenopus laevis), rainbow trout (Oncorhynchus mykiss), japanese medaka (Oryzias latipes), and zebrafish (Danio rerio). The ECOTOX2-FACTORIAL format uses HepG2, a human liver cell line, with measurements taken at 24 hours after chemical dosing in a 24-well plate. ATG_zfAR_EcoTox2 is one of 29 assay components calculated in the ATG_EcoTox2 assay. It is designed to make measurements of mRNA induction, a form of inducible reporter, as detected with fluorescence intensity signals by Reverse transcription polymerase chain reaction (RT-PCR) and Capillary electrophoresis technology.The assay endpoint ATG_zfAR_EcoTox2 was analyzed in the positive analysis fitting direction relative to DMSO as the negative control and baseline of activity. Using a type of inducible reporter, measures of mRNA for gain-of-signal activity can be used to understand the reporter gene at the transcription factor-level as they relate to the gene AR. Furthermore, this assay endpoint can be referred to as a primary readout, because this assay has produced multiple assay endpoints where this one serves a reporter gene function. To generalize the intended target to other relatable targets, this assay endpoint is annotated to the nuclear receptor intended target family, where the subfamily is steroidal.
Human liver HepG2 cells are transiently transfected with multiple reporter transcription units (MRTUs) in 6-well plates using FuGene 6 reagent (Roche; 3 ml FuGene/1 mg DNA). The MRTU constructs are regulated by a cis-regulating element (promoter). Each RTU expresses a GAL4-UAS that regulates the transcription of a nearby target reporter gene sequence. A major difference between the CIS and TRANS system is that in CIS activities of endogenous TFs are measured, whereas the TRANS assay evaluates changes in activities of exogenous, chimeric NR-Gal4 proteins. […] At the end of 24 hour incubation, total RNA was isolated using TriZol reagent (Invitrogen). The isolated RNA is then reverse-transcribed using oligo(dT) primer and Mo-MLV reverse transcriptase (Invitrogen) with DNAse I (Ambion) treatment for 30 min. The one-tenth of the produced cDNA was amplified by PCR using Taq DNA polymerase (Invitrogen) and two reporter sequence-specific primers. The PCR products were fluorescently labeled by primer extension with 6-arboxyfluorescein (6-FAM) 5'-labeled reporter sequence-specific primer (2 min at 95 C, 20 s at 68 C and 10 min at 72 C) and these products were digested with 5U of HpaI (New England Biolabs) for 2h at 37 C. The fragments were purified using Qiaquick PCR columns (Qiagen), analyzed on an ABI 3130xL genetic analyzer (Applied Biosystems) with peak positions identified by using a set of X-rhodamine (ROX)-labeled MapMarker1000 molecular weight standards (BioVentures). The raw capillary electrophoresis data was processed using Attagraph software (Attagene).
Turning to `C[C@]12C=CC(=O)C=C1CC[C@@H]1[C@@H]2C(=O)C[C@@]2(C)[C@H]1CC[C@]2(O)C(=O)CO`, the call was inactive.
Then `CC(C)(Oc1ccc(Cl)cc1)C(=O)O`, with “inactive”.
Then `C=C(c1ccc(C(=O)O)cc1)c1cc2c(cc1C)C(C)(C)CCC2(C)C`, with “inactive”; and `C[C@@H]1C[C@H]2[C@@H]3CCC4=CC(=O)C=C[C@]4(C)[C@@]3(F)[C@@H](O)C[C@]2(C)[C@@]1(O)C(=O)COP(=O)(O)O`, with “inactive”.
Then `CC(c1cc2ccccc2s1)N(O)C(N)=O` (centres undefined), with “inactive”; and `Cc1cccc(Nc2cc(Cl)nc(SCC(=O)O)n2)c1C`, with “inactive”.
Regarding `CC(C)(Oc1ccc(C2CC2(Cl)Cl)cc1)C(=O)O` (centres undefined), the result was inactive.
Then `Cc1ccc(C)c(OCCCC(C)(C)C(=O)O)c1`, with “inactive”; and `CC(C)OC(=O)C(C)(C)Oc1ccc(C(=O)c2ccc(Cl)cc2)cc1`, with “inactive”.

Values taken from PubChem BioAssay AID2284357 (EPA ToxCast).
